{
  "source": "paper PMC4552634",
  "about": "“A New Set of Chemical Starting Points with Plasmodium falciparum Transmission-Blocking Potential for Antimalarial Drug Discovery” (PLoS ONE, 2015)",
  "note": "The campaign covered roughly 13,000 compounds. About 3,200 (25%) showed an effect of 50% or more. The list shows a part of the results.",
  "data": [
    {"tested_on": "P. falciparum stage V gametocytes", "set-up": "BacTiter-Glo ATP luminescence viability of purified stage V gametocytes in 384-well plates, per cent inhibition versus DMSO", "settings": "48 h, 5 µM; inhibitor", "units": {"% Inhibition": "%"}, "values": [
      {"molecule": "N#Cc1ccccc1C(=O)N(Cc1cncn1Cc1cccc(F)c1)CC1CC1", "note": "[TCMDC-132459]", "% Inhibition": -1.299},
      {"molecule": "O=C(O)C(F)(F)F.OC1CCCN(Cc2ccc(-c3ccc(-c4nc5cc(F)ccc5[nH]4)cc3)cc2)C1", "note": "(stereo not drawn) [TCMDC-133833]", "% Inhibition": -10.21},
      {"molecule": "CCNc1cc(C(=O)N[C@@H](Cc2ccccc2)[C@H](O)CN[C@H](C)c2ccccc2)cc(N2CCCC2=O)c1", "note": "[TCMDC-138822]", "% Inhibition": 64.41},
      {"molecule": "O=C(Nc1cccc(-c2cccc(-c3nc4ccccc4[nH]3)c2)c1)c1cccnc1", "note": "[TCMDC-136928]", "% Inhibition": 76.9},
      {"molecule": "CC1=C(C(=O)Nc2cc3cn[nH]c3cc2F)C(c2cccc(NS(C)(=O)=O)c2)CC(=O)N1", "note": "(stereo not drawn) [TCMDC-136177]", "% Inhibition": 35.05},
      {"molecule": "O=C(Nc1ccc2c(c1)CCC2)c1cnc(N2CCN(c3ccncc3)CC2)c(Cl)c1", "note": "[TCMDC-134596]", "% Inhibition": 8.854},
      {"molecule": "COc1ccccc1-c1[nH]c2ccccc2c1CN1CCC(c2c(C)cccc2C)CC1", "note": "[TCMDC-141628]", "% Inhibition": 83.13},
      {"molecule": "CN(c1cc(NC(=O)c2ccc(F)cc2)ccn1)C1CCN(Cc2cccc(F)c2)CC1", "note": "[TCMDC-135019]", "% Inhibition": 38.57},
      {"molecule": "CN(CCCN(C)c1cc(NC(=O)c2ccc(F)cc2)ccn1)Cc1cccc(F)c1", "note": "[TCMDC-135041]", "% Inhibition": -7.091},
      {"molecule": "O=C(CCC1CCCCC1=O)c1ccccc1", "note": "(stereo not drawn) [TCMDC-125845]", "% Inhibition": 5.946},
      {"molecule": "c1cc(CNCCc2ccncc2)cc(-c2csc(-c3nc4ccccc4[nH]3)c2)c1", "note": "[TCMDC-132841]", "% Inhibition": -33.89},
      {"molecule": "COc1cc(NC(=O)N2CCc3ccc(OCCN4CCCCC4)cc32)cc(C(F)(F)F)c1", "note": "[TCMDC-140249]", "% Inhibition": 14.65},
      {"molecule": "Cc1cc(Nc2cc(Cl)cc(Cl)c2)nc(N)n1", "note": "[TCMDC-123780]", "% Inhibition": 13.41},
      {"molecule": "COc1ccc(C2C(C(=O)Nc3cc(OC)c(OC)c(OC)c3)c3cc(OC)c(OC)cc3C(=O)N2C)cc1", "note": "(stereo not drawn) [TCMDC-125141]", "% Inhibition": 92.28},
      {"molecule": "COc1ccc(CCNC(=O)c2ccc(-n3cc(NC(=O)c4cccnc4)cn3)cc2)cc1OC", "note": "[TCMDC-124665]", "% Inhibition": 38.46},
      {"molecule": "COc1cc2nc(N3CCC(CNC(=O)c4ccc(-c5cccc(C#N)c5)cc4)CC3)nc(N)c2cc1OC", "note": "[TCMDC-138730]", "% Inhibition": 76.59},
      {"molecule": "O=C(NCC1CC1)C1CCN(C(c2ccccc2)c2ccc(Cl)c(Cl)c2)CC1", "note": "(stereo not drawn) [TCMDC-135515]", "% Inhibition": 70.5},
      {"molecule": "O=C(Nc1ccccc1)Nc1ccc(-c2cccc(-c3nc4ccc(C(F)(F)F)cc4[nH]3)c2)cc1", "note": "[TCMDC-133153]", "% Inhibition": -37.9},
      {"molecule": "CC(C)N1CCN(C(CN2CCN(CCCOc3cccc(F)c3)CC2)c2ccc(F)cc2)CC1", "note": "(stereo not drawn) [TCMDC-135493]", "% Inhibition": 99.24},
      {"molecule": "CCCCCCCCOc1c(OCC)cc(Cc2cnc(N)nc2N)cc1OCC", "note": "[TCMDC-137175]", "% Inhibition": -7.172},
      {"molecule": "COc1ccc(NC(=O)CCNc2cc(C)nc(NCCc3ccccc3)n2)cc1", "note": "[TCMDC-134770]", "% Inhibition": 41.15},
      {"molecule": "O=C(Nc1cc(Cl)cc(Cl)c1)c1cnn(-c2ccc(F)cc2)c1C1CCNCC1", "note": "[TCMDC-124410]", "% Inhibition": 50.02},
      {"molecule": "COc1ccc2c(NN=Cc3ccncc3)ccnc2c1", "note": "[TCMDC-142030]", "% Inhibition": -7.897},
      {"molecule": "COc1ccc(CNC(=O)c2cnc3c(O)cccc3c2Nc2cccc(NC(=O)c3ccc(Cl)c([N+](=O)[O-])c3)c2)cc1.O=C(O)C(F)(F)F", "note": "[TCMDC-139609]", "% Inhibition": 35.62},
      {"molecule": "O=C(Nc1ccc(Cl)cc1)Nc1cccc(-c2cccc(-c3nc4ccc(C(F)(F)F)cc4[nH]3)c2)c1", "note": "[TCMDC-133180]", "% Inhibition": -47.4},
      {"molecule": "CCn1c(-c2nonc2N)nc2cnc(Oc3cccc(NC(=O)c4ccc(OCCN5CCCCC5)cc4)c3)cc21", "note": "[TCMDC-135778]", "% Inhibition": -14.59},
      {"molecule": "COc1cccc2c(C)cc(NCc3ccc(Cl)cc3)nc12", "note": "[TCMDC-125774]", "% Inhibition": -17.6},
      {"molecule": "COc1ccc(Nc2nccc(N3CCC(NS(=O)(=O)c4ccc(NC(C)=O)cc4)C3)n2)cc1", "note": "(stereo not drawn) [TCMDC-133608]", "% Inhibition": -25.9},
      {"molecule": "Cc1ccccc1N1CCN(c2ncc(C(=O)NC3CC3)cc2Cl)CC1", "note": "[TCMDC-134602]", "% Inhibition": 6.226},
      {"molecule": "O=C(NC1CCN(Cc2ccccc2O)C1)c1ccc(Cl)c(Cl)c1", "note": "(stereo not drawn) [TCMDC-141737]", "% Inhibition": 3.103},
      {"molecule": "Cc1nc(Cl)c2c(-c3ccccc3)csc2n1", "note": "[TCMDC-125437]", "% Inhibition": -3.595},
      {"molecule": "OC1CCC(Nc2ccc3ncc(-c4ccc(Cl)cc4)n3n2)CC1", "note": "(stereo not drawn) [TCMDC-136693]", "% Inhibition": 13.04},
      {"molecule": "Cc1cc2nc(-c3ccc(C(=O)NCCCc4ccccc4)cc3)[nH]c2cc1C", "note": "[TCMDC-140429]", "% Inhibition": -39.85},
      {"molecule": "CC1CCN(c2nc(C(=O)NCCc3ccc(Cl)c(Cl)c3)c(C(C)C)s2)CC1", "note": "[TCMDC-134836]", "% Inhibition": 1.732},
      {"molecule": "Cc1cccc2nc(-c3ccc(-c4cccc(CNCC5CCCO5)c4)cc3)[nH]c12.O=C(O)C(F)(F)F", "note": "(stereo not drawn) [TCMDC-133098]", "% Inhibition": -5.371},
      {"molecule": "Cc1cccc2nc(-c3ccc(-c4cccc(C(=O)NCCc5cn(C)cn5)c4)s3)[nH]c12", "note": "[TCMDC-132498]", "% Inhibition": -19.19},
      {"molecule": "CCCc1ccc2c(c1O)CCC(N(CCC)CCC)C2", "note": "(stereo not drawn) [TCMDC-138031]", "% Inhibition": -27.54},
      {"molecule": "Nc1ncnc2nc(-c3ccc(F)cc3)cc(-c3ccc(NC(=O)c4ccccc4)cc3)c12", "note": "[TCMDC-134854]", "% Inhibition": -13.72},
      {"molecule": "CCCOc1cc(Cc2cnc(N)nc2N)cc(OC)c1OC", "note": "[TCMDC-137661]", "% Inhibition": 3.215},
      {"molecule": "CN1CCN(CCCCCNc2c3ccccc3nc3ccccc23)CC1", "note": "[TCMDC-137541]", "% Inhibition": 96.5},
      {"molecule": "Cc1cc2cc(/C=C/C(=O)NC3CCC(CCN4CCc5ccc(C#N)cc5CC4)CC3)ccc2[nH]1", "note": "(stereo not drawn) [TCMDC-139673]", "% Inhibition": -19.51},
      {"molecule": "CN(C)c1ccc(CN2CCC(CNC(=O)c3cc(-c4ccccc4Cl)cs3)C2)cc1", "note": "(stereo not drawn) [TCMDC-134455]", "% Inhibition": 49.98},
      {"molecule": "N=C(N)c1cccc(-c2cc(-c3cccc(C(=N)N)c3)on2)c1", "note": "[TCMDC-137789]", "% Inhibition": 11.2},
      {"molecule": "O=c1cc(NCCCNC2CCc3ccc(Cl)cc32)[nH]c2ccccc12", "note": "(stereo not drawn) [TCMDC-139365]", "% Inhibition": 84.72},
      {"molecule": "COc1ccc(-c2cccc(NC(=O)c3cccc(Cl)c3)c2)cc1CN1CCCN(C)CC1", "note": "[TCMDC-132614]", "% Inhibition": -18.61},
      {"molecule": "N#Cc1cccc(Nc2nccc(NCC(O)c3ccc(C(F)(F)F)cc3)n2)c1", "note": "(stereo not drawn) [TCMDC-136590]", "% Inhibition": 5.433},
      {"molecule": "O=C(/C=C/c1ccc(Cl)c(Cl)c1)N1CCC2CC(N3CCC(c4c[nH]c5ccccc45)CC3)CCC2C1", "note": "(stereo not drawn) [TCMDC-139677]", "% Inhibition": -29.29},
      {"molecule": "OC(CNCCCc1ccccc1)c1cc(OCc2ccccc2)cc(OCc2ccccc2)c1", "note": "(stereo not drawn) [TCMDC-132033]", "% Inhibition": 38.73},
      {"molecule": "COc1cccc(C=CC(=O)N(CCN)Cc2ccccc2)c1", "note": "[TCMDC-137725]", "% Inhibition": -7.766},
      {"molecule": "CC(C)N1CCN(CCCNc2c3ccccc3nc3ccccc23)CC1", "note": "[TCMDC-137547]", "% Inhibition": 96.57},
      {"molecule": "NC1=NC(CCc2ccccc2)N(c2ccccc2)C(N)=N1", "note": "(stereo not drawn) [TCMDC-131292]", "% Inhibition": 10.89},
      {"molecule": "c1ccc(CCNCc2ccc(-c3ccc(CNC4CCN(Cc5ccccc5)CC4)cc3)nc2)cc1", "note": "[TCMDC-141649]", "% Inhibition": 82.96},
      {"molecule": "COc1cccc(NC(=O)N2CCOC(CCN3CCC4(CCc5ccccc54)CC3)(c3ccc(Cl)c(Cl)c3)C2)c1", "note": "(stereo not drawn) [TCMDC-135330]", "% Inhibition": -52.33},
      {"molecule": "COc1cc(C(F)(F)F)nc2c(CNCCCNc3cc(=O)c4ccccc4[nH]3)scc12", "note": "[TCMDC-141145]", "% Inhibition": -12.37},
      {"molecule": "CN1CCN(c2ccc(CNc3ccc4ncc(-c5cccc(OC(F)(F)F)c5)n4n3)cc2)CC1", "note": "[TCMDC-136690]", "% Inhibition": 11.23},
      {"molecule": "COc1ccc2nc(/C=C/c3cccc4ccc(C)nc34)[nH]c2c1", "note": "[TCMDC-138821]", "% Inhibition": -26.73},
      {"molecule": "Cc1ccc(CN2CCCCC(NC(=O)c3cc4ccccc4s3)C2)cc1", "note": "(stereo not drawn) [TCMDC-141748]", "% Inhibition": -37.31},
      {"molecule": "Cc1[nH]c(C)c(-c2ccc(-c3ccccc3Cl)nc2)c(=O)c1Br", "note": "[TCMDC-136157]", "% Inhibition": 75.71},
      {"molecule": "COCCOC(=O)C(=O)c1c(-c2ccccc2)c(-c2ccc(OC)c(OC)c2)c2c3cc(OC)c(OC)cc3ccn12", "note": "[TCMDC-125087]", "% Inhibition": 52.27},
      {"molecule": "COc1ccc(CNCc2cccc(-c3cccc(-c4nc5ccc(F)cc5[nH]4)c3)c2)cc1", "note": "[TCMDC-132717]", "% Inhibition": -45.78},
      {"molecule": "O=C(NCc1ccc(F)cc1)Nc1ccc(-c2ccc(-c3nc4ccccc4[nH]3)cc2)cc1", "note": "[TCMDC-133299]", "% Inhibition": -2.169},
      {"molecule": "COc1ccc2nccc([C@@H](O)CN3CCC(NCCOc4cc(C(F)(F)F)ccc4F)CC3)c2c1", "note": "[TCMDC-140658]", "% Inhibition": 14.45},
      {"molecule": "CN1Cc2ccc(NS(=O)(=O)c3ccc(-c4ccoc4)cc3)cc2C1", "note": "[TCMDC-141495]", "% Inhibition": 67.76},
      {"molecule": "CCOc1ccc(C2CCN(CCN3CCC(NC(=O)c4ccc(-c5ccc(C(F)(F)F)cc5)cc4)CC3)CC2)c(OCC2CC2)c1", "note": "[TCMDC-138832]", "% Inhibition": -29.12},
      {"molecule": "CN(C)Cc1ccc(-c2ccc(NC(=O)c3ccc4c(=O)n(Cc5ccccc5)cnc4c3)cc2)cc1", "note": "[TCMDC-132361]", "% Inhibition": 121.5},
      {"molecule": "O=C1CCCN1CCCNCc1ccc(-c2cccc(-c3nc4ccc(C(F)(F)F)cc4[nH]3)c2)cc1", "note": "[TCMDC-132752]", "% Inhibition": -22.52}
    ]}
  ]
}
